Source: ChEMBL document CHEMBL3988442, “University of Dundee, Small-Polar-MMV Screening Library” (2021)

These compounds were tested against Chromo domain-containing protein 1 (Saccharomyces cerevisiae (strain ATCC 204508 / S288c) (Baker's yeast)) (UniProt P32657) (assay: ScCHD-1 Enzyme Inhibition Assay). Conditions: 30 µM.
Assay type: functional
Set-up: scale not given: in the data most compounds retested in dose-response had high values

Sequence of Chromo domain-containing protein 1 (Saccharomyces cerevisiae (strain ATCC 204508 / S288c) (Baker's yeast)) (P32657 whole entry, the tested form may be a part): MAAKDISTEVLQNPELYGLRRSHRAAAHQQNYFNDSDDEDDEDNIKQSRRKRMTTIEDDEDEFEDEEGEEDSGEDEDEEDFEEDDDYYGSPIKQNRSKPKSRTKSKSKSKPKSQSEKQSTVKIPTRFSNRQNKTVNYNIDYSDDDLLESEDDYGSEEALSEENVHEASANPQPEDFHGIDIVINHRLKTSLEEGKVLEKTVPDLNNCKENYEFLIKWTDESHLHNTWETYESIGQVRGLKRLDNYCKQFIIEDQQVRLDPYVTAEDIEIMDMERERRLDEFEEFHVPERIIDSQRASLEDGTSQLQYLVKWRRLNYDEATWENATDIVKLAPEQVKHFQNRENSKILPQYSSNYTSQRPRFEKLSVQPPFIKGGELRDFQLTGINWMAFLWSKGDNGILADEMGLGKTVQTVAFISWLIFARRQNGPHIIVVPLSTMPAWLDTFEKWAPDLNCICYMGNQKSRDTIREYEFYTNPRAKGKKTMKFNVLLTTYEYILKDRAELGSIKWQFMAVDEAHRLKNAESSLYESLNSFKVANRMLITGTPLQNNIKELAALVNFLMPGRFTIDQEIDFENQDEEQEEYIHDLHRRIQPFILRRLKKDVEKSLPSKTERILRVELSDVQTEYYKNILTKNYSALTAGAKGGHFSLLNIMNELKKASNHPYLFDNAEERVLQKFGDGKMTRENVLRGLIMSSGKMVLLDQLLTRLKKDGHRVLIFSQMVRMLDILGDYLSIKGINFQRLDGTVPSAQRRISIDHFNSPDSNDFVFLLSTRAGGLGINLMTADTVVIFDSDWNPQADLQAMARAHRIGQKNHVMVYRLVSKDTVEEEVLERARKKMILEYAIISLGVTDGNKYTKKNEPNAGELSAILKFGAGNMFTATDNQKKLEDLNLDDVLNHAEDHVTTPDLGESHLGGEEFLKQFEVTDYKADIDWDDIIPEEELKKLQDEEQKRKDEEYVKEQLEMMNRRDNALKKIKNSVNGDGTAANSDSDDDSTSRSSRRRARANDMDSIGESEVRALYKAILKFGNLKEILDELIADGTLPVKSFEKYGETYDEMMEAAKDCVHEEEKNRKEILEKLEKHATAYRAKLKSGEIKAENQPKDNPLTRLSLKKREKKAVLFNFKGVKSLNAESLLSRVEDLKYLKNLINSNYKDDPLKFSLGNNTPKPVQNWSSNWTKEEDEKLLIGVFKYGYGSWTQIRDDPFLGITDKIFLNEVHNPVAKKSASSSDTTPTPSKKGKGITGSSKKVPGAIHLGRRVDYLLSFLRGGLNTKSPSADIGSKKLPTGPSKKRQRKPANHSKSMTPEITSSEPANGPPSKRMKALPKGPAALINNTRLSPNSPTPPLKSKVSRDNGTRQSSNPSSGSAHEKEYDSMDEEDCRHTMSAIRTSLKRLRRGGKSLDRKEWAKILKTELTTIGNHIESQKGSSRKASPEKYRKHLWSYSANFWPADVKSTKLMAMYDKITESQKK

Row | Compound | Percent Effect [%]
1 | NC(=O)C1(c2cnccn2)CCCN1Cc1cc2ccccc2o1 (stereo not given) | -6.96
2 | CS(=O)(=O)N1CCCCCC1C1CCN(c2ncccc2C#N)CC1 (stereo not given) | 2.11
3 | CC(C)CN1Cc2c(C(=O)N(C)C)ncn2-c2ccccc2S1(=O)=O | 0.625
4 | CC(C)N1CCC(Cc2cncc(-c3ccccc3C(=O)O)n2)CC1 | -3.75
5 | O=C(c1ccsc1)N1CC[C@H]2C[C@@H](c3nnc(C4CC4)o3)O[C@@H]2C1 | -7.52
6 | Cn1nnc2c1C(COCC1CC1)CN(C(=O)Cc1ccsc1)C2 (stereo not given) | -12.5
7 | Cc1noc(C)c1CN1CC[C@@H](OCC2CC2)[C@@H](Cc2ccccc2)C1 | -5.06
8 | Cc1ccc(CC2CCCN2CC(=O)NCc2ccccn2)cc1 (stereo not given) | -2.14
9 | CCCC1CCCN(Cc2csc(-c3cnn(C)c3)n2)CC1 (stereo not given) | -4.84
10 | COc1c(CNCC(O)c2cccc(F)c2)c(C(C)C)nn1C (stereo not given) | -15.9
11 | CC(NC(=O)NCCCO)c1ccc2c(c1)OCCO2 (stereo not given) | -6.78
12 | Cc1c(C2CCCN(C(=O)C3CC3)C2)n2c(nc1=O)CCC2 (stereo not given) | -11
13 | CCn1cc(CN2CCCn3nc(CCC(=O)NCCO)cc3C2)cn1 | 0.629
14 | Fc1ccc2[nH]c(C3CCCN3CCc3ccccn3)nc2c1 (stereo not given) | 2.89
15 | O=C(CCc1cscn1)N1CCCC1c1noc(C2CC2)n1 (stereo not given) | -5.15
16 | CCn1c(CN2CCCN(C(=O)OC)CC2)nc2c(F)cccc21 | -4.43
17 | Cc1nc(C)n(CC2CN(Cc3cccc(C(N)=O)c3)CCO2)n1 (stereo not given) | 7.72
18 | O=C(C1CC(=O)N(C2CCCC2)C1)N1CCN(CCn2cccc2)CC1 (stereo not given) | -7.64
19 | CCN(Cc1nc2c(cnn2C)c(=O)[nH]1)c1ccc(OC)c(OC)c1 | -22.5
20 | NC(=O)C1CCN(Cc2cccc(NC(=O)c3ccsc3)c2)CC1 | -5.67
